Rows were chosen to be rich in hits. Some 19% of all compounds tested hit in one or more screens of this group.
Pf growth 96h = inhibits malaria parasite growth, 96 h | P. falciparum luciferase reporter growth, 96 h | Potency, µM (doses to about 28.7 µM), inactives show top-dose activity change, negative = inhibition, most hits filed as inhibitors | actives 6.9% (n = 320,000); note: potency is the fitted concentration of half-maximal effect; % is set by controls: 0 for no effect and ±100 for the full control effect
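Compounds incubated with erythrocytes infected by luciferase-expressing P. falciparum (2% hematocrit, 0.05% parasitemia final) for 96 hours, 37 C in 5% CO2. Growth inhibition scored as decreased luciferase luminescence.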
Cycloheximide cs = counter-screen for Shiga toxin inhibitors: cycloheximide protein synthesis inhibition. cell reporter, cycloheximide protein synthesis inhibition counterscreen. actives 12% (n = 300,000). max response, %; in the data active = max response mostly above about 13%, no sharp cut-off; inactive = mostly below about 14%; note: read at 38.3 µM for the half of the compounds with a filed dose; 0% is about no effect
Shiga toxin inh = inhibitors of Shiga toxin in Vero cells; Vero cells, Shiga toxin protein synthesis inhibition reporter; actives 9.2% (n = 290,000); inhibition, % at 38.7 µM; in the data active = inhibition mostly above about 28%, no sharp cut-off; inactive = mostly below about 43%; note: 0% is about no effect
Pf growth 48h = P. falciparum growth inhibition at 48 hours (one generation) | AID 504832 | P. falciparum luciferase growth in erythrocytes, 48 h | actives 5.9% (n = 310,000) | Potency, µM (top dose mostly 28.7 µM), without a hit: top-dose activity change, negative = inhibition, hits mostly inhibitors; note: potency is the fitted concentration of half-maximal effect; % is set by controls: 0 for no effect and ±100 for the full control effect
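Luminescence readout; reporter = integrated firefly luciferase in P. falciparum. RBC culture at 2% hematocrit, 0.1% parasitemia final, 37 C/5% CO2; decreased signal taken as growth inhibition.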
Marburg entry inh = Marburg virus entry inhibition | Marburg virus pseudotyped entry inhibition, cell reporter | Potency, µM (titrated, usually from 37.8 µM), without a hit: at the highest dose activity change, negative = inhibition, actives largely listed as inhibitors | actives 1.8% (n = 300,000) | AID 540276; calls by dose curve; tested in HEK293 cells; note: potency is the fitted concentration of half-maximal effect; % is set by controls: 0 for no effect and ±100 for the full control effect
Lassa entry inh = inhibitors of Lassa virus binding or cell entry; Lassa virus pseudotype entry inhibition, cell reporter; Potency, µM (doses to about 37.9 µM), for the others: at the highest dose activity change, negative = inhibition, usual class: inhibitors; actives 1.2% (n = 300,000); calls by dose curve; tested in HEK293 cells; note: potency is the fitted concentration of half-maximal effect; % is set by controls: 0 for no effect and ±100 for the full control effect; nearly all actives have a fitted effect of over 50% in size
* marks the source's active call; other numbers are inactive results; ? = inconclusive; nt = not tested or not shown; [ ] = dose if it differs, or a comment. Unless noted, calls come from the whole dose curve; as a rule, active = well fitted inhibition curve with a large enough effect; inconclusive = small, poorly fitted or top-dose-only effect, or another doubt; inactive = no such curve, though single readings can be large or run the other way.

SMILES	Pf growth 96h	Cycloheximide cs	Shiga toxin inh	Pf growth 48h	Marburg entry inh	Lassa entry inh
CCc1ccccc1N(C(=O)CCC(=O)Nc1cc(C)on1)C(C(=O)NC1CCCC1)c1ccco1 (centres undefined)	27%	1	-23	9.3µM*	?	-15%
Cc1ccc2onc(CC(=O)Nc3ccc(C(C)C)cc3)c2c1	nt	nt	nt	nt	nt	-28%[46.1 µM]
CCOP(=O)(OCC)C(NC(=O)Nc1ccc(Cl)c(Cl)c1)c1ccccc1 (centres undefined)	?	1	13	6%	?	?
CCC(C)NC(=O)c1ccc2c(c1)sc1nc(-c3ccc(OC)cc3)cn12 (centres undefined)	nt	nt	nt	nt	nt	-8%[46.1 µM]
Nc1c(-c2ccccc2)cnn1-c1cccc([N+](=O)[O-])c1	70%	31*	81*	53%	-14%	1%
CCOC(=O)C1=C(C)NC(=O)CC1c1cc(OC)c(OC)cc1Br (centres undefined)	?	-6	-5	0.47µM*	20%[14.2 µM]	-20%
O=S(=O)(O)c1ccc2nc(-c3ccccc3)[nH]c2c1	-14%	nt	nt	-7%	nt	nt
O=C(CCc1nc2ccccc2c(=O)[nH]1)Nc1ccccc1N1CCCC1	-3%	nt	nt	?	-27%	0%
Cc1cc2ccccc2nc1Br	-9%	-5	4	11%	0%	15%
CCOc1ccccc1N(CC(=O)NC(C)(C)C)C(=O)CCC(=O)Nc1nccs1	0%	-3	nt	?	nt	nt
O=C(O)c1cccnc1C(=O)O	6%	nt	nt	36%	?	38%
Cc1cc(C)n(-c2cc(N3CCN(S(=O)(=O)c4ccc(Cl)cc4)CC3)ccc2[N+](=O)[O-])n1	8%	2	-12	7.4µM*	-36%	?
CN(O)/C=C/C(=O)c1ccc(Br)cc1	-1%	0	27	0%	?	-16%
CC1=[N+](C)c2c(ccc3cccnc23)C1(C)C	45%	-1	1	?	?	5.6µM*
CCOC(=O)c1sc(NC(=O)CN2C(=O)NC3(CC(C)CC(C)(C)C3)C2=O)c(C(=O)OCC)c1C (centres undefined)	2.1µM*	-1	6	8.3µM*	-30%	-6%
O=C(Oc1c(CN2CCOCC2)cc(Cl)c2cccnc12)c1ccc(F)cc1	7%	30*	38	4.7µM*	10µM*	?
COc1ccccc1NC(=O)/C(C#N)=C/c1ccc(OCCN2CCOCC2)c(OC)c1	3%	4	30	8%	-1%	7%
CSC(=CC(=O)c1ccccc1)SC	68%	25*	66*	37%	0%	45%[14.3 µM]
CCC(C)(C)NC(=O)C(c1cccn1C)N(C(=O)Cn1nnc2ccccc21)c1ccc(OC)cc1 (centres undefined)	-4%	-3	32	12µM*	-23%	18%
O=C(Nc1cccnc1Cl)c1cc(-c2ccc(F)cc2)on1	5%	10	14	13%	3%[46.1 µM]	4%
Cc1ccccc1NC(=O)c1cccc(S(=O)(=O)Nc2cccc(C(=O)O)c2)c1	?	2	2	3%	-6%	10%
O=C(NN=C1c2ccccc2-c2ccccc21)c1ccccc1	8.3µM*	-3	-21	-1%	0%	nt
COc1cccc(CNC(=O)Cc2c(C(=O)O)[nH]c3ccccc23)c1	nt	-1	-4	11%	18%	7%
CC(CCc1ccccc1)NC(=O)c1ccccc1Cl (centres undefined)	9.3µM*	10	nt	?	11%[46.1 µM]	-1%[46.1 µM]
Cc1cc2c(c(=O)o1)C(C1C=CCCC1)C(C#N)=C(N)O2 (centres undefined)	nt	-1	31	-11%	24%	2%
CCOc1ccccc1C(=O)N/N=C/c1c[nH]c2ccccc12	?	17	17	0%	12%[46.1 µM]	-28%
O=C(N/N=C/c1cccnc1)c1ccc2ccccc2c1O	-17%	20*	38*	26%	nt	nt
COc1ccc(NC(=O)C(c2cc3c(cc2[N+](=O)[O-])OCO3)N(C)Cc2ccccc2)cc1 (centres undefined)	?	-3	32	?	?	-19%
Cc1cc(C(=O)Nc2nc3ccc(Cl)cc3s2)nn1C	144%	24*	92*	148%	?	?

Source: PubChem BioAssay
